Read-out in assay [1]: TIMP metallopeptidase inhibitor 2 (TIMP2), TIMP2 (gene 7077)
The assay is described as follows: BSK_KF3CT_TIMP2: BioMAP Diversity Plus: KF3CT Assay for TIMP metallopeptidase inhibitor 2 (TIMP2) Biomarker Activity (AID 2283071). The following applies: primary human keratinocytes with fibroblasts; actives raise or lower the signal. In outline:
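Co-culture of human primary keratinocytes and foreskin fibroblasts, measured 24 h after chemical dosing. TIMP-2 quantified by ELISA and fitted in both directions relative to DMSO. Cytotoxicity checked in parallel cultures by SRB total-protein staining.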

Read-out in assay [2]: Transforming growth factor beta 1 (TGFb1), TGFB1 (gene 7040)
The assay can be described thus: BSK_KF3CT_TGFb1: BioMAP Diversity Plus: KF3CT Assay for Transforming growth factor beta 1 (TGFb1) Biomarker Activity (AID 2283072). As to conditions: primary human keratinocytes with fibroblasts; actives raise or lower the signal. The essentials:
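Human keratinocyte/foreskin fibroblast co-culture; TGF-b1 measured by ELISA 24 h after dosing, fitted bidirectionally versus DMSO. Cytotoxicity checked in parallel cultures by total protein (SRB staining, 560 nm).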

Read-out in assay [3]: C-C motif chemokine 2 (Homo sapiens) (UniProt P13500)
The assay can be described thus: BSK_KF3CT_MCP1: BioMAP Diversity Plus: KF3CT Assay for Monocyte Chemoattractant Protein 1 (MCP1/CCL2) Biomarker Activity (AID 2283073). As to conditions: primary human keratinocytes with fibroblasts; actives raise or lower the signal. In outline:
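KF3CT skin co-culture (keratinocytes/foreskin fibroblasts), 24 h post-dose; MCP-1 by ELISA; gain/loss of signal fit bidirectionally vs DMSO baseline.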

Read-out in assay [4]: Matrix Metallopeptidase 9 (MMP9), MMP9 (gene 4318)
The assay can be described thus: BSK_KF3CT_MMP9: BioMAP Diversity Plus: KF3CT Assay for Matrix Metallopeptidase 9 (MMP9) Biomarker Activity (AID 2283074).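 For AC50: MMP9 protein level quantified by ELISA in the co-culture.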 As to conditions: primary human keratinocytes with fibroblasts; actives raise or lower the signal. The essentials:
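Human keratinocyte/foreskin fibroblast co-culture; compound added; 24 h; MMP-9 by ELISA; bidirectional fit vs DMSO baseline.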

Read-out in assay [5]: CD40, CD40 (gene 958)
The assay is described as follows: BSK_LPS_CD40: BioMAP Diversity Plus: LPS Assay for CD40 Biomarker Activity (AID 2283076). The following applies: primary human HUVEC with PBMC; actives raise or lower the signal. In outline: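 ELISA readout of CD40 in HUVEC/PBMC co-culture (BSK_LPS system), 24 h post-dosing; bidirectional curve fit, DMSO baseline; parallel SRB total-protein staining for cytotoxicity.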

Read-out in assay [6]: E-selectin (Homo sapiens) (UniProt P16581)
The assay can be described thus: BSK_LPS_Eselectin: BioMAP Diversity Plus: LPS Assay for Eselectin Biomarker Activity (AID 2283077). The following applies: primary human HUVEC with PBMC; actives raise or lower the signal. In outline:
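ELISA readout of E-selectin, 24 h post-dose, HUVEC + PBMC co-culture (LPS system). Gain or loss of signal vs DMSO baseline, bidirectional fit.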

Read-out in assay [7]: Interleukin-8 (IL8), CXCL8 (gene 3576)
The assay is described as follows: BSK_LPS_IL8: BioMAP Diversity Plus: LPS Assay for Interleukin-8 (IL8) Biomarker Activity (AID 2283078). The following applies: primary human HUVEC with PBMC; actives raise or lower the signal. In outline: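 HUVEC + PBMC co-culture, LPS-activated; test chemicals dosed, IL-8 read by ELISA at 24 h. Bidirectional curve fit vs DMSO baseline (gain or loss of signal).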

Assay [8] is described as follows: BSK_LPS_SRB: Viability Assessment in the BioMAP Diversity Plus: LPS Assay (AID 2283079).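 Note: total protein by sulforhodamine B absorbance as a cytotoxicity measure; measured one day after compound addition; fitted in both directions against DMSO so loss or gain of signal counts.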 As to conditions: primary human HUVEC with PBMC. The essentials:
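HUVEC + PBMC co-culture, LPS-stimulated; compound 24 h. 10% TCA fix, 0.1% SRB stain, A560. Bidirectional fit vs DMSO.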

Read-out in assay [9]: Interleukin-1 alpha (IL1a), IL1A (gene 3552)
The assay can be described thus: BSK_LPS_IL1a: BioMAP Diversity Plus: LPS Assay for Interleukin-1 alpha (IL1a) Biomarker Activity (AID 2283080). As to conditions: primary human HUVEC with PBMC; actives raise or lower the signal. In outline: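 HUVEC/PBMC co-culture, LPS system; 24 h after dosing; IL-1a by ELISA; gain or loss of signal fitted bidirectionally vs DMSO baseline.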

Read-out in assay [10]: Monocyte Chemoattractant Protein-1 (MCP1), CCL2 (gene 6347)
The assay is described as follows: BSK_LPS_MCP1: BioMAP Diversity Plus: LPS Assay for Monocyte Chemoattractant Protein-1 (MCP1) Biomarker Activity (AID 2283081).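 Note: secreted MCP-1 protein quantified by ELISA in culture supernatant.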 As to conditions: primary human HUVEC with PBMC; actives raise or lower the signal. The essentials: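 ELISA read-out of MCP-1 after 24 h chemical dosing of a human umbilical vein endothelial cell/peripheral blood mononuclear cell co-culture stimulated with LPS. Gain or loss of signal fitted relative to DMSO controls.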

The nature of assay [11]: BSK_LPS_PGE2: BioMAP Diversity Plus: LPS Assay for Prostaglandin E2 (PGE2) Biomarker Activity (AID 2283082). The following applies: primary human HUVEC with PBMC; actives raise or lower the signal. The essentials: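 HUVEC plus human PBMC co-culture stimulated with LPS; secreted PGE2 quantified by ELISA 24 h after chemical dosing. Activity fitted bidirectionally against DMSO baseline; parallel SRB staining (0.1% SRB after 10% TCA fixation, 560 nm) flags overt cytotoxicity.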

Read-out in assay [12]: Tissue Factor, F3 (gene 2152)
The assay can be described thus: BSK_LPS_TissueFactor: BioMAP Diversity Plus: LPS Assay for Tissue Factor Biomarker Activity (AID 2283084). As to conditions: primary human HUVEC with PBMC; actives raise or lower the signal. The essentials:
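HUVEC/PBMC co-culture, LPS-activated; CD142 ELISA read 24 h post-dose; bidirectional curve fit vs DMSO negative control.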

Read-out in assay [13]: Tumor necrosis factor (Homo sapiens) (UniProt P01375)
The assay can be described thus: BSK_LPS_TNFa: BioMAP Diversity Plus: LPS Assay for Tumour Necrosis Factor alpha (TNFa) Biomarker Activity (AID 2283085). As to conditions: primary human HUVEC with PBMC; actives raise or lower the signal. In outline: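 Human umbilical vein endothelial cells co-cultured with PBMC and stimulated with LPS. TNFa was measured by ELISA 24 h after chemical dosing, fitted bidirectionally relative to DMSO.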

Read-out in another assay: CD38, CD38 (gene 952)
The assay can be described thus: BSK_SAg_CD38: BioMAP Diversity Plus: SAg Assay for CD38 Biomarker Activity (AID 2283087). As to conditions: primary human HUVEC with PBMC; actives raise or lower the signal. In outline:
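Human HUVEC plus PBMC co-culture stimulated with superantigen; CD38 measured by ELISA 24 h after chemical dosing. Fluorescence read-out, bidirectional fit against DMSO; cytotoxicity tracked in parallel by SRB and Alamar Blue.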

Read-out in assay [14]: CD40, CD40 (gene 958)
The assay can be described thus: BSK_SAg_CD40: BioMAP Diversity Plus: SAg Assay for CD40 Biomarker Activity (AID 2283088). The following applies: primary human HUVEC with PBMC; actives raise or lower the signal. The essentials: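 HUVEC/PBMC co-culture, 24 h post-dose; CD40 by ELISA, fluorescence intensity; bidirectional fit vs DMSO negative control.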

Read-out in the next assay: CD69, CD69 (gene 969)
The assay is described as follows: BSK_SAg_CD69: BioMAP Diversity Plus: SAg Assay for CD69 Biomarker Activity (AID 2283089).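 For AC50: cell surface CD69 protein quantified by ELISA with fluorescence detection.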 The following applies: primary human HUVEC with PBMC; actives raise or lower the signal. In outline:
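Values derive from bidirectional fitting relative to DMSO vehicle. Cells: umbilical vein endothelium plus peripheral blood mononuclear cells, treated 24 h before fluorescent ELISA for CD69.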

Read-out in assay [15]: Monocyte Chemoattractant Protein-1 (MCP1), CCL2 (gene 6347)
The assay is described as follows: BSK_SAg_MCP1: BioMAP Diversity Plus: SAg Assay for Monocyte Chemoattractant Protein-1 (MCP1) Biomarker Activity (AID 2283090). The following applies: primary human HUVEC with PBMC; actives raise or lower the signal. In outline: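 MCP-1 levels in the endothelial–PBMC SAg co-culture were quantified by ELISA at 24 h post-dosing; both increases and decreases versus DMSO scored. Cytotoxicity monitored by SRB total protein in parallel cultures.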

Read-out in assay [16]: urokinase plasminogen activator (uPA), PLAU (gene 5328)
The assay is described as follows: BSK_KF3CT_uPA: BioMAP Diversity Plus: KF3CT Assay for urokinase plasminogen activator (uPA) Biomarker Activity (AID 2283075). The following applies: primary human keratinocytes with fibroblasts; actives raise or lower the signal. The essentials:
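ELISA readout of uPA, analyzed for signal gain or loss relative to DMSO, from a human primary keratinocyte–foreskin fibroblast co-culture measured 24 h after chemical treatment.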

Read-out in assay [17]: Macrophage colony-stimulating factor (MCSF), CSF1 (gene 1435)
The assay can be described thus: BSK_LPS_MCSF: BioMAP Diversity Plus: LPS Assay for Macrophage colony-stimulating factor (MCSF) Biomarker Activity (AID 2283083). The following applies: primary human HUVEC with PBMC; actives raise or lower the signal. The essentials:
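HUVEC + PBMC co-culture (human primary), 24 h post-dose; M-CSF by ELISA; gain/loss of signal fitted bidirectionally vs DMSO baseline.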

Activity calls are given as the source filed them. Rule for the calls: active = hit-call score of the fitted dose curve at least 0.9, where 1 is the maximum; inactive = score below 0.9.

Sequence of E-selectin (Homo sapiens) (P16581 whole entry, looked up): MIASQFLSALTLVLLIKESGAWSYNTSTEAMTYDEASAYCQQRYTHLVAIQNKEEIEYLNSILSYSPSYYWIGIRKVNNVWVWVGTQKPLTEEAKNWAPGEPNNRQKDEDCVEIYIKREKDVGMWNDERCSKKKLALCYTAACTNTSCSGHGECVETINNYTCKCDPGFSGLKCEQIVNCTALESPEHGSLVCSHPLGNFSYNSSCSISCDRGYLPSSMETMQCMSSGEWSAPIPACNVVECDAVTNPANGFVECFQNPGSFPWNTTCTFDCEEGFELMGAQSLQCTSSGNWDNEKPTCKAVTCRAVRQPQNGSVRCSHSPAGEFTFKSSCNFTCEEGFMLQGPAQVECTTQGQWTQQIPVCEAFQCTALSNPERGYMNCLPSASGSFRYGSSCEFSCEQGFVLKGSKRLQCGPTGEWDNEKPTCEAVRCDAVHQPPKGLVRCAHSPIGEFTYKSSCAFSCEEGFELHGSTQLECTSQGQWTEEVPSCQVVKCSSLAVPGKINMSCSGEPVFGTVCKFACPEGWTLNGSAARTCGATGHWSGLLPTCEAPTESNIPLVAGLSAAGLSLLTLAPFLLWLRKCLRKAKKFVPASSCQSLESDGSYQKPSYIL
Sequence of Tumor necrosis factor (Homo sapiens) (P01375 whole entry, looked up): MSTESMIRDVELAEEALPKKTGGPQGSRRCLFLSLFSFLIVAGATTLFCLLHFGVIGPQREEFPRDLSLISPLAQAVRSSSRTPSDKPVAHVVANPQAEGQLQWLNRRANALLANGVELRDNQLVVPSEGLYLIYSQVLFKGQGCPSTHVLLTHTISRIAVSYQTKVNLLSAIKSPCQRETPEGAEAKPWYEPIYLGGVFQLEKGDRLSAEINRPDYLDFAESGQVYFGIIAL

For the molecule `CCCCCCCc1ccc(O)cc1`, the AC50 (commonly the midpoint of the concentration-response curve, whichever way the signal moves) in assay [1] is 32.2 µM (active); in [2], 31.7 µM (active); in assay [3] it was 29.6 µM (active); in assay [4] it was 30.5 µM (active); with CD40, CD40 (gene 958) [5], 30.9 µM (active); in assay [6], 35.8 µM (active). For the same molecule, the AC50 in assay [7] was 35.1 µM (active); in assay [8] it was 37.2 µM (active); in [9], 31.2 µM (active); in assay [10] it was 36.5 µM (active); in assay [11] it was 2.95 µM (active); in assay [12], 38.1 µM (active). The AC50 in [13] was 30.8 µM (active); with CD38, CD38 (gene 952), 35.7 µM (active); in the assay with CD40, CD40 (gene 958) [14] it was 35.6 µM (active); in the assay with CD69, CD69 (gene 969), 39.2 µM (active); in assay [15] it was 36 µM (active).
Turning to `FC(F)(F)C(F)(C(F)(F)F)C(F)(F)C(F)(F)CC1CO1` (stereo unspecified), the outcome was “inactive” in assay [1]; “inactive” in assay [3]; “inactive” in assay [4]; “inactive” in assay [16]; “inactive” with CD40, CD40 (gene 958) [5]; “inactive” in assay [6]. For the same molecule, the result in assay [7], in assay [8], in assay [9], in assay [17], in assay [12] and in [13] was inactive. Besides, the outcome is “inactive” in the assay with CD38, CD38 (gene 952); “inactive” with CD40, CD40 (gene 958) [14]; “inactive” with CD69, CD69 (gene 969).
Take `O=S(=O)(F)C(F)(F)C(F)(F)C(F)(F)C(F)(F)C(F)(F)C(F)(F)C(F)(F)C(F)(F)F`: the outcome in [1] is “inactive”; in [3], “inactive”; in assay [4], “inactive”; in assay [16] it was “inactive”; with CD40, CD40 (gene 958) [5], “inactive”; in assay [6], “inactive”. Also, the outcome in assay [7] was “inactive”; in [8], “inactive”; in assay [9] it was “inactive”; in [11], “inactive”; in [13], “inactive”; in the assay with CD38, CD38 (gene 952), “inactive”. Besides, the outcome in the assay with CD40, CD40 (gene 958) [14] was “inactive”; with CD69, CD69 (gene 969), “inactive”.

(Values after PubChem BioAssay (EPA / NIEHS).)
